The full data set covers some 7,900 targets. This sample favours those with a hit. About 0.6% of all pairs of compound and target were hits.
What was measured:
Experiment in all cases: log2 fold change, soluble protein after heating vs DMSO (PISA); higher = thermal stabilisation; K562 cells, 10 uM, 30 min; active = over 0.2 and 3.5 SD of the protein, either way, in both replicates (recomputed)
[1] = compound: C1=CC=C(C=C1)[C@H](COC2=CC3=C(C=C2)NC(=O)N3)NC(=O)C4=CC=CN(C4=O)CC5=CC(=C(C=C5)F)F
Procedure, shortened: (§1)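 For each measurement, 10 μM compound was applied for 30 min to K562 cells at 2×10^6 cells/mL. Aliquots were heated for 3 min across 48°C-58°C, pooled, and extracted in PBS with 0.5% NP-40 at 4°C; the supernatant after 21,000xg for 90 min was soluble protein. This was quantified by TMTpro 16plex LC-MS/MS with channel sums equalised, and thermal stability was reported relative to control samples from duplicates, on a log2 fold-change scale.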

[2] = compound: CC1=C(SC2=C1C(=N[C@H](C3=NN=C(N32)C)CC(=O)N)C4=CC=C(C=C4)Cl)C
Procedure, shortened: as §1

[3] = compound: CC1=C2C(=CC=C1)N=C(N(C2=O)C3=CC=CC=C3C)CN4C=NC5=C(N=CN=C54)N
Procedure, shortened: as §1

[4] = compound: Cc1sc2c(c1C)C(c1ccc(Cl)cc1)=N[C@@H](CC(=O)OC(C)(C)C)c1nnc(C)n1-2
Procedure, shortened: as §1

[5] = compound: c1ccc([C@@H]2C[C@H]2NC2CCNCC2)cc1
Procedure, shortened: as §1

Measured: log2 fold change

CREB3L2 (UniProt Q70SY1)
inactive: [1] 0.331 | [2] -0.15 | [3] 0.296 | [4] -0.143 | [5] -0.247

CNN3 (UniProt Q15417)
inactive: [1] -0.015 | [2] 0.18 | [3] 0.079 | [4] 0.035 | [5] 0.03

COASY isoform 2 (UniProt Q13057)
UniProt Q13057, sequence (Q13057 whole entry, looked up): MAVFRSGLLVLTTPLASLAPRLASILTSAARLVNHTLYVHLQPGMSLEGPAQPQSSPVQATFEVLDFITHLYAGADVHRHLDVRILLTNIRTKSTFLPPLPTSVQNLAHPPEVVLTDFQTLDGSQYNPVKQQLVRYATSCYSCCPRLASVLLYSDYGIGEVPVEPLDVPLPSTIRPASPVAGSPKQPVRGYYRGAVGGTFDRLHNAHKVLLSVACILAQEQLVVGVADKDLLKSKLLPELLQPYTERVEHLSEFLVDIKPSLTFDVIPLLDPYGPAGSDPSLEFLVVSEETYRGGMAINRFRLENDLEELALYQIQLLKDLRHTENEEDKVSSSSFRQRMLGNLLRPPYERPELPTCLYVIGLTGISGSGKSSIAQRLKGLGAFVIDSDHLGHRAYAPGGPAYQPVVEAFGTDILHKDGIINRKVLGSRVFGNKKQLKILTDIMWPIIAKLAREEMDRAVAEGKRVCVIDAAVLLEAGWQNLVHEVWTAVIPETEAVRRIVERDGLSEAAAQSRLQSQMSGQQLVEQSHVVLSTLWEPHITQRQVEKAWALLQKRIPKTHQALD
inactive: [1] -0.03 | [2] 0.054 | [3] 0.053 | [4] -0.037 | [5] -0.021

CD53 (UniProt P19397)
inactive: [1] -0.05 | [2] 0.142 | [3] 0.106 | [4] 0.083 | [5] 0.014

CAD (UniProt P27708)
inactive: [1] -0.115 | [2] 0.048 | [3] -0.019 | [4] -0.005 | [5] -0.033

CHCHD1 (UniProt Q96BP2)
inactive: [1] 0.07 | [2] -0.056 | [3] -0.031 | [4] 0.168 | [5] 0.021

CCNH (UniProt P51946)
UniProt P51946, sequence (P51946 whole entry, looked up): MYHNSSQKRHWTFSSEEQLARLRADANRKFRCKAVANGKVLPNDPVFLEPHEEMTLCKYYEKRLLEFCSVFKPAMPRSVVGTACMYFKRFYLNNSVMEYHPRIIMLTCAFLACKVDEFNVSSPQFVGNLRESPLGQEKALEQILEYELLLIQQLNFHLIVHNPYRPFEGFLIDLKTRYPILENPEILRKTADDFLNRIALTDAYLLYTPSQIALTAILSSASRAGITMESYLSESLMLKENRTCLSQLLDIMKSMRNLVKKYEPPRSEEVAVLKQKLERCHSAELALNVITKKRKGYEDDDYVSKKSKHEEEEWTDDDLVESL
inactive: [1] 0.02 | [2] -0.035 | [3] 0.032 | [4] 0.002 | [5] 0.033

CASTOR2 (UniProt A6NHX0)
inactive: [1] 0.056 | [2] 0.078 | [3] 0.039 | [4] -0.065 | [5] -0.016

CCDC59 (UniProt Q9P031)
inactive: [1] 0.012 | [2] -0.177 | [3] -0.214 | [4] 0.165 | [5] 0.052

CDK1 (UniProt P06493)
UniProt P06493, sequence (P06493 whole entry, looked up): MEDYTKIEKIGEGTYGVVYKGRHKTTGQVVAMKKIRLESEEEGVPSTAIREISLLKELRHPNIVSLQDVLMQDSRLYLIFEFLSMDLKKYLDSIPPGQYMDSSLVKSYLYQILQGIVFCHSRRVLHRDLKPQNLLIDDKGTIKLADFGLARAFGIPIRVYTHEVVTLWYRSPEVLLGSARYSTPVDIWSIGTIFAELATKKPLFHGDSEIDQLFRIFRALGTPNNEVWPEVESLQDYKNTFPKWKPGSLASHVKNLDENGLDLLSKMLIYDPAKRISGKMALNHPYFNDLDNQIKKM
inactive: [1] -0.019 | [2] 0.036 | [3] 0.003 | [4] 0.019 | [5] 0.037

CD151 (UniProt P48509)
inactive: [1] -0.126 | [2] 0.049 | [3] 0.031 | [4] -0.046 | [5] 0.101

CSE1L (UniProt P55060)
inactive: [1] -0.024 | [2] 0.063 | [3] 0.033 | [4] -0.028 | [5] -0.009

COPS4 (UniProt Q9BT78)
inactive: [1] 0.04 | [2] 0.023 | [3] 0.016 | [4] -0.01 | [5] -0.011

CLUH, A0A494C0R8
inactive: [1] -0.121 | [2] -0.004 | [3] 0.025 | [4] 0.152 | [5] 0.096

CSTF2 (UniProt P33240)
UniProt P33240, sequence (P33240 whole entry, looked up): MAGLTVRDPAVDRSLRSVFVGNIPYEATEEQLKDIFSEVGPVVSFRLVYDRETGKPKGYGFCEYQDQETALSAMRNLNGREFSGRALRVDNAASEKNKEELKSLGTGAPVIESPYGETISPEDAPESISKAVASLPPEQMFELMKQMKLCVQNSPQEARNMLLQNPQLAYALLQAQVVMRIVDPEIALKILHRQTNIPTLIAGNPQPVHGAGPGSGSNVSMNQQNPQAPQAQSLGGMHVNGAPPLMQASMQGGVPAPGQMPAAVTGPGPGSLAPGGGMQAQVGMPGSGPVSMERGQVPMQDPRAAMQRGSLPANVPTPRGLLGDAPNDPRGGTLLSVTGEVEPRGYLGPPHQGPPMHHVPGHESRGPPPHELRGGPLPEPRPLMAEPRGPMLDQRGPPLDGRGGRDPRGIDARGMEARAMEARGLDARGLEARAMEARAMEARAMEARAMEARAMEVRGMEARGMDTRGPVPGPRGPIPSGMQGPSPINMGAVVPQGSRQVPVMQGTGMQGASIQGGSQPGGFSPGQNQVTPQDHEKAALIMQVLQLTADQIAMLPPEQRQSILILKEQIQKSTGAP
inactive: [1] 0.017 | [2] 0.04 | [3] 0.057 | [4] -0.026 | [5] 0.021

CDK11B (UniProt P21127)
inactive: [1] -0.05 | [2] 0.015 | [3] 0.137 | [4] -0.01 | [5] 0.059

CSK (UniProt P41240)
inactive: [1] -0.096 | [2] 0.051 | [3] 0.057 | [4] 0.011 | [5] -0.032

CBX5 (UniProt P45973)
inactive: [1] -0.001 | [2] 0.029 | [3] 0.05 | [4] 0.016 | [5] 0.008

CLUH (UniProt O75153)
inactive: [1] -0.05 | [2] 0.027 | [3] 0.086 | [4] -0.016 | [5] -0.052

CLN3 (UniProt Q13286)
inactive: [1] 0.005 | [2] -0.032 | [3] -0.315 | [4] -0.119 | [5] 0.087

CLPX (UniProt O76031)
inactive: [1] 0.011 | [2] -0.02 | [3] 0.013 | [4] -0.035 | [5] 0.048

COA6 isoform 2 (UniProt Q5JTJ3)
UniProt Q5JTJ3, sequence (Q5JTJ3 whole entry, looked up): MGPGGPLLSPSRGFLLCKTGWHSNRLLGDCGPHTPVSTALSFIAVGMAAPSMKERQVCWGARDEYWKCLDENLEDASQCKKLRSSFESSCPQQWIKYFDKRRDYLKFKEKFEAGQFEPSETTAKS
inactive: [1] 0.06 | [2] 0.08 | [3] 0.038 | [4] -0.06 | [5] -0.015

CDC123 (UniProt O75794)
inactive: [1] -0.036 | [2] 0 | [3] 0.03 | [4] -0.018 | [5] -0.029

CLSPN (UniProt Q9HAW4)
inactive: [1] 0.002 | [2] -0.009 | [3] -0.043 | [4] -0.004 | [5] 0.036

CD63 (UniProt P08962)
UniProt P08962, sequence (P08962 whole entry, looked up): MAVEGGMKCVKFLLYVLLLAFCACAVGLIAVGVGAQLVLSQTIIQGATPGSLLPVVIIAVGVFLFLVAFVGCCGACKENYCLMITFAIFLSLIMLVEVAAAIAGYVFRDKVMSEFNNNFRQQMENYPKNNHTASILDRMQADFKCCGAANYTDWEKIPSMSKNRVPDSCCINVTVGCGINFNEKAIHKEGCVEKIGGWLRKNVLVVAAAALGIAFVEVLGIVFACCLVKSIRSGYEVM
inactive: [1] 0.041 | [2] 0.02 | [3] -0.008 | [4] 0.009 | [5] 0.035

CPD (UniProt O75976)
inactive: [1] 0.008 | [2] 0.014 | [3] 0.044 | [4] -0.013 | [5] 0.053

CERT isoform 3 (UniProt Q9Y5P4)
UniProt Q9Y5P4, sequence (Q9Y5P4 whole entry, looked up): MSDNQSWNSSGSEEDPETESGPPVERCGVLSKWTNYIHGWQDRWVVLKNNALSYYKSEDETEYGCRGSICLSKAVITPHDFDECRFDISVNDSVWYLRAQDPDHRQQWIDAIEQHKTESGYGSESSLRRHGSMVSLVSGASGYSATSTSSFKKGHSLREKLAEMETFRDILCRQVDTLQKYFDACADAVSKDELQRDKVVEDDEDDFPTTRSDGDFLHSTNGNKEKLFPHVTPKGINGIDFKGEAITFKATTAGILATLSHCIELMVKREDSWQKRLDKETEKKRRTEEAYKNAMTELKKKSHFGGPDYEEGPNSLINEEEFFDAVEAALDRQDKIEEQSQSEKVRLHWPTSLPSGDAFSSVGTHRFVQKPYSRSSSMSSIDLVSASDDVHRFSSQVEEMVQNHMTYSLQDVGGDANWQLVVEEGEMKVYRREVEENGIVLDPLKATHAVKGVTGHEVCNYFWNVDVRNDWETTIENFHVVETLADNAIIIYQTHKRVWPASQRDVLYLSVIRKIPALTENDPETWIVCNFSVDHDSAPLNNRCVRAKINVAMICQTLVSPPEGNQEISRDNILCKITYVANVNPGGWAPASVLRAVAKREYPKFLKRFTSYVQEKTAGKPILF
inactive: [1] 0.102 | [2] 0.029 | [3] 0.066 | [4] 0.14 | [5] -0.028

CDC42SE1 (UniProt Q9NRR8)
inactive: [1] -0.151 | [2] 0.016 | [3] 0.088 | [4] -0.076 | [5] -0.007

CAV2 (UniProt P51636)
inactive: [1] 0 | [4] -0.046

CLASP2 (UniProt O75122)
UniProt O75122, sequence (O75122 whole entry, looked up): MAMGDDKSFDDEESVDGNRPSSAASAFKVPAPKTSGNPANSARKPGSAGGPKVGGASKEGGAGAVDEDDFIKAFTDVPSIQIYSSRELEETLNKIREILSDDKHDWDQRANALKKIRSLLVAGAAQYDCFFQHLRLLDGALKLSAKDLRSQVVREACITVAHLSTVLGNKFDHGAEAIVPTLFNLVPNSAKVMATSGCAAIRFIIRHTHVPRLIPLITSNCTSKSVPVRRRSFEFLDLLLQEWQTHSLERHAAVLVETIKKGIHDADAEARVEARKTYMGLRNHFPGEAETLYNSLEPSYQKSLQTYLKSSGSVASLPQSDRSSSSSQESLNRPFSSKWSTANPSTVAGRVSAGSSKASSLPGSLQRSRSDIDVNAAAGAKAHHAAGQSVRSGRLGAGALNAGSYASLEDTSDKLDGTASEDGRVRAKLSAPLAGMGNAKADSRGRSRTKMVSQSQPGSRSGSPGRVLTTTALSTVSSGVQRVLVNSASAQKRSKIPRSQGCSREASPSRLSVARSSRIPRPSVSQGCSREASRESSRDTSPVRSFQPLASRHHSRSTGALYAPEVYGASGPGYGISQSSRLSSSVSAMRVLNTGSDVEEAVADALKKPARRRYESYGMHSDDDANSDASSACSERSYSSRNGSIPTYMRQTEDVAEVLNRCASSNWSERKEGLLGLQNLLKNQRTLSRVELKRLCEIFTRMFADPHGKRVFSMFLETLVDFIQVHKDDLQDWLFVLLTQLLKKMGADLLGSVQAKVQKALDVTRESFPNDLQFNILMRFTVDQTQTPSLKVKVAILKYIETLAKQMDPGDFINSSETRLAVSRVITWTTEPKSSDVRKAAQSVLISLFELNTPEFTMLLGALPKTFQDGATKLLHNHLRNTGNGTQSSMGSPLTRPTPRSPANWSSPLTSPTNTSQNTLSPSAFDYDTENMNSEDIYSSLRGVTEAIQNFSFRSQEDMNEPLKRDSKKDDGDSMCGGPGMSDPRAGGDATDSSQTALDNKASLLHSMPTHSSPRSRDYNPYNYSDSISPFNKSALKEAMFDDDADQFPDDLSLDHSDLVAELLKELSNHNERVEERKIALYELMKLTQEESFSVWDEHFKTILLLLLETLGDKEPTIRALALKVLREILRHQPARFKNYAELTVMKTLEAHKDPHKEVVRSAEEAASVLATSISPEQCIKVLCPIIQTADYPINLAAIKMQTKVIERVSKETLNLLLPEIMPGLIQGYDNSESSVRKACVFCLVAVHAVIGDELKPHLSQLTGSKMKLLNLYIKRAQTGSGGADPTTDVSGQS
inactive: [1] 0.059 | [2] 0.117 | [5] -0.222

CRTC2 (UniProt Q53ET0)
inactive: [1] 0.006 | [3] -0.075 | [4] 0.052

CLCN5 isoform 2 (UniProt P51795)
inactive: [2] 0.028 | [3] -0.023 | [4] 0.024 | [5] -0.053

CDCA2 (UniProt Q69YH5)
inactive: [2] 0.035 | [3] 0.05 | [4] -0.003 | [5] -0.077

CASP9 (UniProt P55211)
inactive: [2] -0.045 | [3] 0.102 | [4] 0.05 | [5] 0.12

CCNT2 (UniProt O60583)
inactive: [4] 0.061

CHAF1A (UniProt Q13111)
UniProt Q13111, sequence (Q13111 whole entry, looked up): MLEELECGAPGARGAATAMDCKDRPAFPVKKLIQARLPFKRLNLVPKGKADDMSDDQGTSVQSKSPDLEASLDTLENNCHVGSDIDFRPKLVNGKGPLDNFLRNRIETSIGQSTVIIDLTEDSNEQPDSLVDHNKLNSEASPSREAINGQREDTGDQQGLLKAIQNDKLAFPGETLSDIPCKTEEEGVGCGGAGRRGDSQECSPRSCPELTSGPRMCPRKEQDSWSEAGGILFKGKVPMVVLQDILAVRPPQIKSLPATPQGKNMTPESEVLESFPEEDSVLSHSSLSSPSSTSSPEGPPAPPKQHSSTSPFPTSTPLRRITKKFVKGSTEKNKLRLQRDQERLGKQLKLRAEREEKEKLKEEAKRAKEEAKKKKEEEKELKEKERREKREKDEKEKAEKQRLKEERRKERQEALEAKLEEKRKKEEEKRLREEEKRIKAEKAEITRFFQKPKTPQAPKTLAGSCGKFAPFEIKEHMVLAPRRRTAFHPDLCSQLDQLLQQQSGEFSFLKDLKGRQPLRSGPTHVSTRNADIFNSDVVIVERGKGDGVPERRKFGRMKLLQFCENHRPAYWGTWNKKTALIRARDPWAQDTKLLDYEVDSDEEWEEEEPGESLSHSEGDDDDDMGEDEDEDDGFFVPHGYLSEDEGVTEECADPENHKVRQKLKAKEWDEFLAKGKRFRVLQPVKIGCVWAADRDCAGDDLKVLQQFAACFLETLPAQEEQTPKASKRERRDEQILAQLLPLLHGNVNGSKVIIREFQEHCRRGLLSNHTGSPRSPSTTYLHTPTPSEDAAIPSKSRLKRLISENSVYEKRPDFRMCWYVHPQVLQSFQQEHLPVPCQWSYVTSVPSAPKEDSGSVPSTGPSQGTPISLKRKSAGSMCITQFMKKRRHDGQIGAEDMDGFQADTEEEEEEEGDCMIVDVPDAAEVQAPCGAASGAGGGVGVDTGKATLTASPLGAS
inactive: [1] 0.045 | [2] -0.026 | [5] -0.045

CPNE5 (UniProt Q9HCH3)
inactive: [2] -0.16 | [4] 0.146 | [5] -0.035

CCDC167 (UniProt Q9P0B6)
inactive: [1] 0.153 | [2] -0.037 | [4] -0.124 | [5] 0.073

COX7C (UniProt P15954)
inactive: [1] -0.023 | [3] -0.073 | [4] -0.079

COX17 (UniProt Q14061)
inactive: [2] 0.12 | [3] 0.022 | [4] -0.073 | [5] -0.085

CRLS1 (UniProt Q9UJA2)
inactive: [2] -0.005 | [3] -0.034 | [4] -0.01 | [5] 0.003

C15orf41 (UniProt Q9Y2V0)
inactive: [2] 0.081 | [3] 0.014 | [4] -0.011 | [5] 0.149

CKS2 (UniProt P33552)
inactive: [1] -0.084 | [4] -0.08
